Autofluor counter = counter-screen for toxin protease inhibitors: compound fluorescence; compound autofluorescence counterscreen, microsphere flow cytometry; active compounds read high; fluorescence intensity (test concentration not listed); 3.1% of 360,000 active; AID 624483; in the data active = fluorescence intensity above about 16000; inconclusive = no clear call, values can overlap the other calls
3CLpro inhibitor = SARS-CoV 3CLpro protease inhibition; P0C6X7; recombinant SARS-CoV 3CLpro, quenched FRET peptide cleavage; inhibition, % at 6 µM; 0.14% of 290,000 active; AID 1706; in the data active = inhibition above about 12%
BoNT-A LC inh2 = BoNT A light chain protease inhibition; multiplex microsphere protease substrate cleavage, flow cytometry; inhibition, % at 10 µM; 0.17% of 360,000 active; AID 588499
CCHF vOTU inh = CCHFV vOTU protease inhibition; Pep-AMC fluorescence; inhibition, % at 11.5 µM; 0.55% of 370,000 active; in the data active = inhibition above about 30%
BoNT-F LC inh = inhibitors of Botulinum neurotoxin F light chain protease | Multiplex microsphere protease cleavage assay, flow cytometry | inhibition, % at 10 µM | 0.22% of 360,000 active | AID 588497; in the data active = inhibition above about 35%, passing the limit was not always enough; inconclusive = no clear call, values can overlap the other calls
Anthrax LF inh2 = blocks Bacillus anthracis lethal factor protease. inhibition, % at 10 µM. AID 588501. P15917. multiplex microsphere protease cleavage assay, LF. 0.12% of 360,000 active
Target sequence (P15917 whole entry, looked up): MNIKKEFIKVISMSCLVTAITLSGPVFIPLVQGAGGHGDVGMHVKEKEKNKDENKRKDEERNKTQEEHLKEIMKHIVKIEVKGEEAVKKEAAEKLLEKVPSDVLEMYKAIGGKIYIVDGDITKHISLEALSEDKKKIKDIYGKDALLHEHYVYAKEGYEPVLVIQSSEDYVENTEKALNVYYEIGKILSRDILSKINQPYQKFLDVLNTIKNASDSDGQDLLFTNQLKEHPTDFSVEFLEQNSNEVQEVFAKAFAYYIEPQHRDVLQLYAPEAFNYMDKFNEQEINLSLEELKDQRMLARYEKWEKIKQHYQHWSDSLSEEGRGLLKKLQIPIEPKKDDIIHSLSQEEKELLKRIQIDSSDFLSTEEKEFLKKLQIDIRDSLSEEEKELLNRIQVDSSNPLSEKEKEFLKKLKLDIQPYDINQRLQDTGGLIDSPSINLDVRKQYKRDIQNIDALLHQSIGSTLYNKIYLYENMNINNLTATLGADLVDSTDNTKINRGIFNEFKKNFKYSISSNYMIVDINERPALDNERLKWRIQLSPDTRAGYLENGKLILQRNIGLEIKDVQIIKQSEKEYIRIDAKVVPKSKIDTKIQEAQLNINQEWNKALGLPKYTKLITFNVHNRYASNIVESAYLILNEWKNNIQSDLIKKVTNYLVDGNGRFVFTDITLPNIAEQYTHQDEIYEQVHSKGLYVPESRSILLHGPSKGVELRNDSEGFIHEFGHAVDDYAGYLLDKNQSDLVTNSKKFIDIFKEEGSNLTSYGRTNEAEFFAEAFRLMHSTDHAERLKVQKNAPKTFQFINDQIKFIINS
Hits are given with their value. The list is not random: actives were taken first. Their share in the collection is about 3.9%. Rule as the data show it, unless noted: active = inhibition above about 30%; inconclusive = no clear call, values can overlap the other calls; inactive = below that.

What do the screens show for `CC(C)C[C@@H]1COc2cc(N3CCC[C@H]3CO)ccc2S(=O)(=O)N1`?
Autofluor counter: inactive; BoNT-A LC inh2: inactive; CCHF vOTU inh: inactive; BoNT-F LC inh: inactive; Anthrax LF inh2: inactive

What do the screens show for `COc1ccccc1N1CCN(C(=O)c2ccc3nc(-c4ccco4)c(-c4ccco4)nc3c2)CC1`?
Autofluor counter: inactive; 3CLpro inhibitor: inactive; BoNT-A LC inh2: inactive; CCHF vOTU inh: inactive; BoNT-F LC inh: inactive; Anthrax LF inh2: inactive

What do the screens show for `CCc1noc(C)c1C(=O)N1CCCC1`?
Autofluor counter: 16196; 3CLpro inhibitor: inactive; BoNT-A LC inh2: inconclusive; BoNT-F LC inh: inactive; Anthrax LF inh2: inactive

How did CC(=O)c1c(C(C)=O)c(C)n(-c2nc(-c3ccc(Br)cc3)c(C)s2)c1C do in these assays?
Autofluor counter: 17033; 3CLpro inhibitor: inactive; BoNT-A LC inh2: inactive; CCHF vOTU inh: inactive; BoNT-F LC inh: inactive; Anthrax LF inh2: inactive

Results for C[C@@H](NC(=O)[C@@H]1CCCN1C(=O)[C@@H]1CCCN1C(=O)c1cccc2ccccc12)c1ccccc1 ?
Autofluor counter: inactive; BoNT-A LC inh2: inactive; CCHF vOTU inh: inactive; BoNT-F LC inh: inactive; Anthrax LF inh2: inactive

How did Cc1cc(C)cc(OCC(=O)N2N=C(c3cccnc3)CC2(O)C(F)(F)F)c1 (centres undefined) do in these assays?
Autofluor counter: inactive; 3CLpro inhibitor: inactive; BoNT-A LC inh2: inactive; CCHF vOTU inh: inactive; BoNT-F LC inh: inactive; Anthrax LF inh2: inactive

What do the screens show for `Cc1cccc(NC(=O)CN2CCC(C(=O)c3ccc4c(c3)OCCO4)CC2)c1`?
Autofluor counter: inactive; 3CLpro inhibitor: inactive; BoNT-A LC inh2: inactive; CCHF vOTU inh: inactive; BoNT-F LC inh: inactive; Anthrax LF inh2: inactive

What do the screens show for `COc1ccc(C(CNC(=O)c2cccc(S(=O)(=O)N3CCCC3)c2)N2CCCC2)cc1` (centres undefined)?
Autofluor counter: 26904; BoNT-A LC inh2: inactive; CCHF vOTU inh: inactive; BoNT-F LC inh: inactive; Anthrax LF inh2: inactive

What do the screens show for `O=C(COc1ccc(S(=O)(=O)N2CCCCC2)cc1)NCc1cccnc1`?
Autofluor counter: 22072; 3CLpro inhibitor: inactive; BoNT-A LC inh2: inactive; CCHF vOTU inh: inactive; BoNT-F LC inh: inactive; Anthrax LF inh2: inactive

How did COc1ccccc1C(=O)Nc1ccc(S(=O)(=O)N2CCCC2)cc1 do in these assays?
Autofluor counter: 16385; 3CLpro inhibitor: inactive; BoNT-A LC inh2: inconclusive; CCHF vOTU inh: inactive; BoNT-F LC inh: inactive; Anthrax LF inh2: inactive

How did COc1ccc(CCNC(=O)Cn2cnc3ccccc3c2=O)cc1OC do in these assays?
Autofluor counter: inactive; 3CLpro inhibitor: inactive; BoNT-A LC inh2: inactive; CCHF vOTU inh: inactive; BoNT-F LC inh: inactive; Anthrax LF inh2: inactive

Results for Cc1nc2ccccc2c(=O)n1NC(=O)C1CCC(C(C)(C)C)CC1 (centres undefined) ?
Autofluor counter: inactive; 3CLpro inhibitor: inactive; BoNT-A LC inh2: inactive; CCHF vOTU inh: inactive; BoNT-F LC inh: inactive; Anthrax LF inh2: inactive

What do the screens show for `CC(NC(=O)NC12CC3CC(CC(C3)C1)C2)C1CCCO1` (centres undefined)?
Autofluor counter: 21432; 3CLpro inhibitor: inactive; BoNT-A LC inh2: inconclusive; CCHF vOTU inh: inactive; BoNT-F LC inh: inactive; Anthrax LF inh2: inactive

Results for COC(=O)c1ccc2ccn(CC(=O)NC3CCCCC3)c2c1 ?
Autofluor counter: inactive; 3CLpro inhibitor: inactive; BoNT-A LC inh2: inactive; CCHF vOTU inh: inactive; BoNT-F LC inh: inconclusive; Anthrax LF inh2: inactive

How did Cc1onc(-c2ccccc2)c1C(=O)NCc1ccccc1F do in these assays?
Autofluor counter: inactive; 3CLpro inhibitor: inactive; BoNT-A LC inh2: inactive; CCHF vOTU inh: inactive; BoNT-F LC inh: inactive; Anthrax LF inh2: inactive

What do the screens show for `O=C(Nc1cccc(O)c1)c1cccc(C(=O)Nc2cccc(O)c2)c1`?
Autofluor counter: inactive; 3CLpro inhibitor: inactive; BoNT-A LC inh2: inactive; CCHF vOTU inh: inactive; BoNT-F LC inh: inconclusive; Anthrax LF inh2: inactive

Results for Cc1ccc(N2C(N)=C(C#N)C(c3cccs3)C3=C2CC(C)(C)CC3=O)cc1 (centres undefined) ?
Autofluor counter: 23727; 3CLpro inhibitor: inactive; BoNT-A LC inh2: inconclusive; CCHF vOTU inh: inactive; BoNT-F LC inh: inactive; Anthrax LF inh2: inactive

What do the screens show for `c1ccc2c(c1)oc1c(NCC3CCCO3)ncnc12` (centres undefined)?
Autofluor counter: 23180; 3CLpro inhibitor: inactive; BoNT-A LC inh2: inactive; CCHF vOTU inh: inactive; BoNT-F LC inh: inactive; Anthrax LF inh2: inactive

How did CCOc1ccccc1N=c1oc2cc(O)ccc2cc1C(=O)NCC1CCCO1 (centres undefined) do in these assays?
Autofluor counter: 16487; 3CLpro inhibitor: inactive; BoNT-A LC inh2: inactive; CCHF vOTU inh: inactive; BoNT-F LC inh: inactive; Anthrax LF inh2: inactive

How did CC1CC2(O)c3no[n+]([O-])c3CCC2N1O (centres undefined) do in these assays?
Autofluor counter: 22460; 3CLpro inhibitor: inactive; BoNT-A LC inh2: inactive; CCHF vOTU inh: inactive; BoNT-F LC inh: inactive; Anthrax LF inh2: inactive

What do the screens show for `N#Cc1ccc2ccn(CC(=O)NC3CCCCCC3)c2c1`?
Autofluor counter: 21036; 3CLpro inhibitor: inactive; BoNT-A LC inh2: inactive; CCHF vOTU inh: inactive; BoNT-F LC inh: inactive; Anthrax LF inh2: inactive

What do the screens show for `Cc1ccc(S(=O)(=O)N2CCN(C(=O)C3COc4ccccc4O3)CC2)cc1C` (centres undefined)?
Autofluor counter: 19329; 3CLpro inhibitor: inactive; BoNT-A LC inh2: inconclusive; CCHF vOTU inh: inactive; BoNT-F LC inh: inactive; Anthrax LF inh2: inactive

How did NC(=O)c1nn(-c2ccc(Oc3ccccc3)cc2)c(=O)cc1O do in these assays?
Autofluor counter: inactive; 3CLpro inhibitor: inactive; BoNT-A LC inh2: inactive; CCHF vOTU inh: inactive; BoNT-F LC inh: inactive; Anthrax LF inh2: inactive

How did CC(C(=O)N1CCCCCC1)c1ccc([N+](=O)[O-])cc1 (centres undefined) do in these assays?
Autofluor counter: inactive; 3CLpro inhibitor: inactive; BoNT-A LC inh2: inactive; CCHF vOTU inh: inactive; BoNT-F LC inh: inactive; Anthrax LF inh2: inactive

How did CCOc1ccc(CCN2C(=O)CCC2(C)C(=O)NC(C)CC)cc1OCC (centres undefined) do in these assays?
Autofluor counter: 23716; 3CLpro inhibitor: inactive; BoNT-A LC inh2: inactive; CCHF vOTU inh: inactive; BoNT-F LC inh: inactive; Anthrax LF inh2: inactive

How did COc1cc(N)c(C(=O)c2nccc3cc(OC)c(OC)cc23)cc1OC do in these assays?
3CLpro inhibitor: inactive; CCHF vOTU inh: inactive

What do the screens show for `Cc1ccc(CNC(=O)c2ccc(Br)o2)cc1`?
Autofluor counter: inactive; 3CLpro inhibitor: inactive; BoNT-A LC inh2: inactive; CCHF vOTU inh: inactive; BoNT-F LC inh: inactive; Anthrax LF inh2: inactive

How did COCCn1c(=NC(=O)c2ccc3c(c2)OCO3)c(C#N)cc2c(=O)n3cccc(C)c3nc21 do in these assays?
3CLpro inhibitor: inactive

How did CNc1oc(Cc2cccc3ccccc23)nc1C#N do in these assays?
Autofluor counter: 17571; 3CLpro inhibitor: inactive; BoNT-A LC inh2: inactive; CCHF vOTU inh: inactive; BoNT-F LC inh: inactive; Anthrax LF inh2: inactive

How did COc1ccc(C(=O)NCCc2ccc(C(F)(F)F)cc2)cc1S(=O)(=O)N1CCOCC1 do in these assays?
Autofluor counter: inactive; BoNT-A LC inh2: inactive; CCHF vOTU inh: inactive; BoNT-F LC inh: inactive; Anthrax LF inh2: inactive

What do the screens show for `CCC(C)(C)n1nnnc1C(c1cc2ccc(OC)cc2[nH]c1=O)N1CCN(C2CCCCC2)CC1` (centres undefined)?
Autofluor counter: 21897; 3CLpro inhibitor: inactive; BoNT-A LC inh2: inconclusive; CCHF vOTU inh: inactive; BoNT-F LC inh: inactive; Anthrax LF inh2: inactive

How did Cn1c(-c2ccc(F)cc2)cnc1NCc1ccccc1 do in these assays?
Autofluor counter: 17208; 3CLpro inhibitor: inactive; BoNT-A LC inh2: inactive; CCHF vOTU inh: inactive; BoNT-F LC inh: inactive; Anthrax LF inh2: inactive

Results for C=CCn1c(CNC(=O)c2cccs2)nnc1SCC(=O)c1ccc(Br)cc1 ?
Autofluor counter: 23917; 3CLpro inhibitor: inactive; BoNT-A LC inh2: inactive; CCHF vOTU inh: inactive; BoNT-F LC inh: inactive; Anthrax LF inh2: inactive

How did Cc1cc(C)c2c(c1)-c1cc(C)nn1C(c1ccc3c(c1)OCO3)N2 (centres undefined) do in these assays?
Autofluor counter: 24496; 3CLpro inhibitor: inactive; BoNT-A LC inh2: inconclusive; CCHF vOTU inh: inactive; BoNT-F LC inh: inactive; Anthrax LF inh2: inactive
